Compound activity deposited in PubChem BioAssay by The Scripps Research Institute Molecular Screening Center.
PLCg1 inh – blocks human PLC-gamma1 enzyme activity; 0.84% of 370,000 active; P19174; AID 720700; purified PLC-gamma1, fluorogenic substrate, fluorescence; inhibition, % at 12.2 µM; in the data active = inhibition above about 9.5%
proKLK7 act – proKLK7 (human) activation, primary screen; activation, % at 7 µM; P49862; purified proKLK7, EDANS-DABCYL substrate fluorescence; 100% is mature enzyme control, 0% vehicle; 0.9% of 370,000 active; AID 652039;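 active = activation above the mean of all tested compounds plus 3 SD, computed per campaign excluding outliers beyond control limits, cut at about 13% in these data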
sPLA2-III inh – Blocks human group III sPLA2 activity; 0.56% of 370,000 active; QFRET BODIPY PC-A2 liposome hydrolysis, fluorescence; Q9NZ20; inhibition, % at 12.2 µM;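 active = inhibition above mean plus 3 SD of compounds lying within the high and low control bounds, cut at about 19% in these data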;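 note: 0% = median of test compound wells and 100% = no enzyme DMSO wells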
PLC-beta3 inh – PLC-beta3 (human) inhibition, primary screen; Q01970; Purified PLC-beta3, fluorogenic substrate, fluorescence; inhibition, % at 12.2 µM; 0.18% of 370,000 active; AID 720704; in the data active = inhibition above about 11%;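 note: 0% = median of compound wells on plate and 100% = full blocker control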
ADAM10 inh – inhibits human ADAM10 | O14672 | recombinant ADAM10, EDANS/DABCYL FRET peptide cleavage, 3 h | inhibition, % at 7 µM | 0.62% of 370,000 active;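 active = inhibition above a per-campaign cutoff equal to the mean of compounds falling between control-based bounds plus 3 SD, cut at about 20% in these data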;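 note: 0% = DMSO wells while the 100% control is not disclosed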
ADAM17 inh – inhibitors of human ADAM17. 0.83% of 370,000 active. P78536. AID 720648. recombinant ADAM17, EDANS/DABCYL FRET peptide cleavage. inhibition, % at 6.95 µM;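 active = inhibition above the mean of compounds lying between control limits plus 3 SD, set per campaign, cut at about 8.5% in these data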;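 note: 0% = DMSO-only wells as the low control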
Target sequence (P78536 215-824 limits assumed): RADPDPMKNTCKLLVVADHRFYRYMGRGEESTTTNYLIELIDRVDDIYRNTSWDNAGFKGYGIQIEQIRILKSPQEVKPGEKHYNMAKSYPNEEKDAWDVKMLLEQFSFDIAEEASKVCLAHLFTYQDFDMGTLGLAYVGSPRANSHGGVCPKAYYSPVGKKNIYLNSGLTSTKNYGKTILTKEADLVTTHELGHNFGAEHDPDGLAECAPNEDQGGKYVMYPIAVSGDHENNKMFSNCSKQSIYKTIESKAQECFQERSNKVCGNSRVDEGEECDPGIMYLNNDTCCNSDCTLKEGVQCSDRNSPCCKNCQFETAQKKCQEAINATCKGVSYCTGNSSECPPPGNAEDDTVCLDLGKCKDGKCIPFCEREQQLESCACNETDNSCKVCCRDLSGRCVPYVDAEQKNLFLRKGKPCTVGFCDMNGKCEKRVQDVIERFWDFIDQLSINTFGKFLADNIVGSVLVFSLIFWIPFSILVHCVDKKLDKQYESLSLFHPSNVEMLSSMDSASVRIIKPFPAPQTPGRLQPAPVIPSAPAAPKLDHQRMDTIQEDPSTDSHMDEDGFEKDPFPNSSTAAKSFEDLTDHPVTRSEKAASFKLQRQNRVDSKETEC
ADAM10 confirm – human ADAM10 inhibition, confirmation; shares compounds with ADAM10 inh; ADAM10 QFRET peptide cleavage, EDANS fluorescence; inhibition, % at 6.95 µM; 1% of 2,100 active;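 active = inhibition above about 20% chosen separately for each screening run, limit read from the data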;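 note: 0% = DMSO wells and 100% = marimastat wells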
ADAM17 ctr – ADAM17 inhibition, counter-screen for ADAM10 exosite hits; inhibition, % at 6.95 µM; ADAM17 QFRET peptide cleavage, EDANS fluorescence; shares compounds with ADAM10 inh; 0.5% of 2,100 active;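 active = mean triplicate inhibition above the solvent-only control wells' mean plus 3 SD, cut at about 12% in these data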;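 note: 0% = DMSO wells and 100% = marimastat wells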
ADAM10 counter – counter-screen for ADAM17 exosite inhibitors: inhibitors of human ADAM10 | shares compounds with ADAM17 inh | recombinant ADAM10, EDANS/DABCYL FRET peptide cleavage, 3 h | inhibition, % at 6.95 µM | 47% of 2,900 active | AID 743256;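 active = mean inhibition over the triplicate runs exceeds the activity threshold set in the earlier primary screen, cut at about 20% in these data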;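 note: 0% = DMSO wells and 100% = marimastat wells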
ADAM17 confirm – human ADAM17 inhibition, confirmation; 65% of 2,900 active; recombinant ADAM17, EDANS/DABCYL QFRET peptide cleavage; shares compounds with ADAM17 inh; inhibition, % at 6.95 µM;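 active = mean inhibition across replicates above the hit cutoff set in the primary screen, cut at about 8.5% in these data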;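 note: 0% = DMSO wells and 100% = marimastat wells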
* marks the source's active call; other numbers are inactive results; . = no result shown. Sampled rows, rich in hits. Any-hit rate of the full collection: about 3.4%.

SMILES	PLCg1 inh	proKLK7 act	sPLA2-III inh	PLC-beta3 inh	ADAM10 inh	ADAM17 inh	ADAM10 confirm	ADAM17 ctr	ADAM10 counter	ADAM17 confirm
C=CCn1c(C)cc(C(=O)COC(=O)C2CC(=O)N(Cc3ccccc3)C2)c1C (configuration not stated)	0	0	-7	1	78*	-2	0	0	.	.
O=C(COc1ncnc2c1cnn2-c1ccccc1)Nc1ccc(S(=O)(=O)N2CCCCC2)cc1	-2	-1	-18	0	21*	9.8*	2	1	33*	17*
O=C(CNc1cccc(Br)c1)Nc1ccc(S(=O)(=O)N2CCCCC2)cc1	7	0	-18	0	27*	16*	8	3	32*	21*
O=C(Nc1ccccn1)c1cc(-c2ccc(Cl)s2)nc2ccccc12	-118	-49	2	-163	-185	-45	.	.	.	.
O=C(/C=C1\NC2(CCCC2)Cc2ccccc21)C(=O)N/N=C/c1ccc(O)c(O)c1	4	-1	-8	4	22*	12*	6	4	18	9.4*
O=C(c1cc(COc2cccc(C(F)(F)F)c2)on1)N1CCC(c2ccccc2)CC1	4	1	-16	-5	26*	12*	5	2	35*	20*
COc1ccc(CCC[C@@H](CCC(=O)N(c2ccccc2)c2ccccc2)CCc2ccccc2)cc1	1	-2	9	-6	-17	-7	.	.	.	.
Cc1[nH]n2c(=O)cc(-c3ccc([N+](=O)[O-])cc3)nc2c1-c1ccccc1	4	1	-5	-1	23*	8	2	1	.	.
COc1cc(CNn2c(C)n[nH]c2=S)cc(Cl)c1OCc1ccccc1	8	0	10	2	28*	5	-1	0	.	.
COc1cccc(NC(=S)NCc2ccc3c(c2)cc(C)n3C)c1	-58	0	2	-73	0	0	.	.	.	.
COc1ccc(/C=C(/C(=O)Nc2ccccc2C(=O)NC(C)C)c2ccccc2)cc1	2	-1	-8	-4	20*	9.6*	10	3	15	9
COC(=O)c1cc2c(c3c4ccccc4n(S(=O)(=O)c4ccc(C)cc4)c13)C(=O)N(C)C2	-8	0	2	-9	-5	-1	.	.	.	.
O=C1c2[nH]nc(-c3ccccc3O)c2C(c2cccc(Cl)c2)N1Cc1ccco1 (configuration not stated)	0	0	-4	-6	29*	7	4	1	.	.
Cc1nc(-c2ccccc2)nc2sc(C(=O)c3ccc(F)cc3)c(N)c12	-10	0	14	-24	1	-4	.	.	.	.
COc1cccc(C(O)c2nc(-c3ccc(F)cc3OC)cs2)c1 (configuration not stated)	5	0	-21	3	30*	11*	3	1	11	8.8*
NC(=O)[C@@H]1CCOc2c(I)cc([N+](=O)[O-])cc2C(=O)N[C@@H](CO)C(=O)NCC(=O)N1	1	0	8	-2	-7	1	.	.	.	.
COCCN=c1scc(-c2cc(OC)c(OC)c(OC)c2)n1/N=C/c1c(C)[nH]c2ccccc12	-37	-1	8	-49	26*	17*	18	8	7	17*
CCCCOCCCNC(=O)C[C@H]1C[C@@]2(C(=O)OC)C(=C[C@H](C(C)C)O[C@@H]2C2CC2)N(CCc2ccc(OC)c(OC)c2)C1=O	-1	-1	-16	1	-1	-2	.	.	.	.
Fc1ccc2[nH]c3c(N4CCc5ccccc5C4)ncnc3c2c1	-24	-1	0	-40	-50	-16	.	.	.	.
CCOC(=O)c1c(CSc2ccccc2)oc2ccc(O)cc12	1	0	-41	2	29*	11*	6	2	42*	16*
CC(=O)Nc1ccc(S(=O)(=O)NCCSCc2ccc(Cl)cc2Cl)cc1	3	0	-50	3	22*	8	5	1	.	.
C[C@@H]1CN([C@@H](C)CO)C(=O)c2cc(NC(=O)Nc3ccc(F)cc3)ccc2O[C@@H]1CN(C)Cc1ccc(Oc2ccccc2)cc1	1	0	-24	-1	24*	11*	19	7	48*	23*
C/C(=N/NC(=O)Cc1cccs1)c1cccc([N+](=O)[O-])c1	-5	0	-2	-1	-2	-1	.	.	.	.
O=C1Nc2ccccc2/C1=C/c1cccnc1	2	0	-4	9	9	1	.	.	.	.
Cc1cccc(NS(=O)(=O)c2ccc3[nH]c(=O)cc(C(=O)OC(C)C(=O)Nc4ccc([N+](=O)[O-])cc4)c3c2)c1 (configuration not stated)	4	-4	-28	-11	25*	15*	10	4	4	12*
SMILES	PLCg1 inh	proKLK7 act	sPLA2-III inh	PLC-beta3 inh	ADAM10 inh	ADAM17 inh	ADAM10 confirm	ADAM17 ctr	ADAM10 counter	ADAM17 confirm
CC(C)(C)c1ccc(OCCC(=O)Nc2cccc(S(=O)(=O)N3CCCC3)c2)cc1	5	0	-28	0	22*	8.9*	10	3	37*	23*
CC(C)(C)OC(=O)NCCCC[C@H](NC(=O)c1[nH]cnc1C(=O)Nc1ccccc1)C(=O)OC(C)(C)C	4	0	-25	4	36*	11*	4	2	44*	22*
CCCC(=O)N1CCC[C@]2(CC[C@@H](CCC(=O)N(CC)CC)O2)C1	2	0	7	3	-2	-1	.	.	.	.
CCOC(=O)N1CCN(C(=O)C[C@H]2C[C@@]3(C(=O)OC)C(=C[C@H](COCc4ccccc4)O[C@@H]3C)N(Cc3ccco3)C2=O)CC1	9	0	1	0	2	3	.	.	.	.
COC(=O)[C@]12C[C@H](CC(=O)N3CCCC3)C(=O)N(Cc3ccc(Cl)cc3Cl)C1=C[C@H](C(C)C)O[C@@H]2C1CC1	3	0	-6	0	9	3	.	.	.	.
COC(=O)[C@]12C[C@H](CC(=O)NCC3CCCCC3)C(=O)N(Cc3ccco3)C1=C[C@H](COCc1ccccc1)O[C@@H]2C	-1	0	3	-4	-6	-1	.	.	.	.
